The values that follow come from PubChem BioAssay (NCATS).

Values joined by “and” are separate entries in the source; they are usually repeats but may differ in a detail not shown here. Equal entries are not always repeated. Records with an inconclusive call do not appear. Values without a mark were called inactive. Active and inactive are the calls of the source. The call rests on the fitted dose curve; in most records, active means well fitted curve in the direction sought with a large enough effect; inconclusive means small, poorly fitted or top-dose-only effect, or another doubt; inactive means no such curve, though single readings can be large; an effect the other way counts as inactive or inconclusive.

Assay [1] deals with Cellular tumor antigen p53 (Homo sapiens) (UniProt P04637). Description: Primary qHTS for small molecule compounds that upregulate eGFP-tagged delta133p53alpha (in N-terminal) cells. (AID 2060322).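 Further: series mostly up to about 56 µM; 0% = DMSO vehicle and 100% = reference activator; nearly all actives have a fitted effect of over 75% in size.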 To be noted: NCI-H358 eGFP-delta133p53alpha fluorescence, 24 h; activation: stronger effect = higher value. Summed up:
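NCI-H358 cells pre-induced 24 h with 10 ng/ml doxycycline to express N-terminal eGFP-delta133p53alpha, then dosed 24 h at 37C without doxycycline; fixed, Hoechst-stained, GFP intensity by laser scanning cytometry, normalized to DMSO (0%) and 57.5 uM 5-azacytidine (100%).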
For orientation: qHTS replaces the single test concentration by a dilution series.

Assay [2] in a line: BET inhibitor-based combinations targeting novel dependencies in MECOM-rearranged (r) AML: SET-2 cell line (AID 2202231). Further: nearly all actives have a fitted effect of over 35% in size. Further: potency means the concentration at half of the fitted maximal effect.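 On viability: plate controls were DMSO treated cells for no effect and wells without cells for full effect.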 As to conditions: SET-2 AML cells viability, CellTiter-Glo luminescence, 48 h; viability: stronger effect = lower value, concentration not given here. A digest of the protocol:
(§1)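 Luminescent ATP readout (CellTiter-Glo) after 48 hr drug exposure gives viability. Curves span 11 concentrations and are normalized to DMSO and empty wells. Activity is reported as area under the curve and its Z-transform within each cell line.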

Assay [3] is described as follows: BET inhibitor-based combinations targeting novel dependencies in MECOM-rearranged (r) AML: OCI-AML3 cell line (AID 2202232). Further: nearly all actives have a fitted effect of over 35% in size. Further: potency means the concentration at half of the fitted maximal effect. As to conditions: Potency: OCI-AML3 viability. Summed up:
as §1

Assay [4] can be described thus: BET inhibitor-based combinations targeting novel dependencies in MECOM-rearranged (r) AML: MV-4-11 cell line (AID 2202233). Further: potency means the concentration at half of the fitted maximal effect; nearly all actives have a fitted effect of over 45% in size. A digest of the protocol: (§2)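 Luminescent ATP readout (CellTiter-Glo, 15 min at room temperature) after 48 hr drug exposure gave viability. Dose-response curves, normalized to DMSO and empty-well controls, were summarized as area under the curve and its mean-centred Z-score.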

A short description of assay [5]: BET inhibitor-based combinations targeting novel dependencies in MECOM-rearranged (r) AML: HNT-34 cell line (AID 2202234). Further: nearly all actives have a fitted effect of over 35% in size. Further: potency means the concentration at half of the fitted maximal effect. Summed up:
as §2

The nature of assay [6]: BET inhibitor-based combinations targeting novel dependencies in MECOM-rearranged (r) AML: AML-191 cell line (AID 2202236; further: nearly all actives have a fitted effect of over 35% in size; further: potency means the concentration at half of the fitted maximal effect). A digest of the protocol: as §1
Assay [7] can be described thus: BET inhibitor-based combinations targeting novel dependencies in MECOM-rearranged (r) AML: AML-194 cell line (AID 2202237; further: nearly all actives have a fitted effect of over 40% in size; further: potency means the concentration at half of the fitted maximal effect). Summed up: as §1
The nature of assay [8]: BET inhibitor-based combinations targeting novel dependencies in MECOM-rearranged (r) AML: UCSD-AML1 cell line (AID 2202235). Further: nearly all actives have a fitted effect of over 40% in size. Further: potency means the concentration at half of the fitted maximal effect. Summed up: as §2

Sequence of Cellular tumor antigen p53 (Homo sapiens) (P04637 whole entry, looked up): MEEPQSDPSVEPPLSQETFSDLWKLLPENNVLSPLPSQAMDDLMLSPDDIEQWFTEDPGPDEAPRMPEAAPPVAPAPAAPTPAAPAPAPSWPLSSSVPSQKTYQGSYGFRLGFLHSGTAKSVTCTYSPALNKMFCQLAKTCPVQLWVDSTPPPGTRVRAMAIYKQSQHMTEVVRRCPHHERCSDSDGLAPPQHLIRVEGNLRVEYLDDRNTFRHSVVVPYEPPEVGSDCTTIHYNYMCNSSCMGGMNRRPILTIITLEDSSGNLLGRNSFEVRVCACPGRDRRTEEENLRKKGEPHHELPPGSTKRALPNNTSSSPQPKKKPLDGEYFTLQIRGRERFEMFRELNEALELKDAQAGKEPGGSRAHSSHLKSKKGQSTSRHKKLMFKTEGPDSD

In the case of `C1CCC(C(CC2CCCCN2)C2CCCCC2)CC1` (stereo not given), the activation in assay [1] was 21.8%. In addition, the Potency was 11.8 µM (active) in assay [2]; 6.61 µM (active) in assay [3]; 8.33 µM (active) in assay [4]; 7.42 µM (active) in assay [5]; 9.34 µM (active) in assay [6]; 7.42 µM (active) in assay [7].

For `CCN1CCN(CC(=O)Nc2ccc(-c3cccc4c(=O)cc(N5CCOCC5)oc34)c3sc4ccccc4c23)CC1`, the activation in assay [1] was -18.4%. The Potency was 8.11 µM (active) in assay [2]; 2.57 µM (active) in assay [3]; 5.74 µM (active) in assay [5]; 2.57 µM (active) in assay [8]; 5.74 µM (active) in assay [6]; 3.23 µM (active) in assay [7].

On to `COc1c(N2C[C@@H]3CCCN[C@H]3C2)c(F)cc2c(=O)c(C(=O)O)cn(C3CC3)c12`, for which the activation in assay [1] was 0.987%. Also, the Potency in assay [2] is 14.8 µM (active). Also, the Potency entry in assay [3], in assay [5], in assay [6] and in assay [7] was “inactive” each time.

One may read the viability as a read-out of living cells in per cent, often relative to untreated cells. As to `COC(=O)[C@H](c1ccccc1Cl)N1CCc2sccc2C1`, the activation in assay [1] is 12.2%. Further, in assay [2], the viability is 110%. Also, the Potency result in assay [3], in assay [5], in assay [8], in assay [6] and in assay [7] was “inactive” in each case.

As to `O=C(Nc1cccc(Cl)c1)Nc1ncc(CCNc2ncnc3ccsc23)s1`, the activation in assay [1] was -7.26%. Besides, the values for the Potency in assay [2] and in assay [3] were 20.9 µM (active) and 0.166 µM (active), respectively. In assay [8], the Potency entry was “inactive”.

`O=[N+]([O-])c1cncn1CCN1CCOCC1`: the activation in assay [1] is -23.4%. Further, in assay [2], the viability was 112%. Besides, the Potency result in assay [3], in assay [5], in assay [8], in assay [6] and in assay [7] was “inactive” in each case.

Consider `O=C(O)CCCCC(CCSCc1ccccc1)SCc1ccccc1` (stereo not given), for which the activation in assay [1] is 1.42%. In assay [2], the viability is 107%. Besides, the Potency entry in assay [3], in assay [5], in assay [8], in assay [6] and in assay [7] was “inactive” throughout.

As to `NC(=O)c1cccc(-c2cccc(OC(=O)NC3CCCCC3)c2)c1`, the activation in assay [1] was -16.3%. In assay [2], the viability is 103%. For the same molecule, the Potency result in assay [3], in assay [5], in assay [8], in assay [6] and in assay [7] was “inactive” throughout.

Consider `Cn1c(=O)c(Oc2ccc(F)cc2F)cc2cnc(NC3CCOCC3)nc21`, for which the activation in assay [1] was -33.7%. In addition, in assay [2], the viability is 115%. The Potency entry in assay [3], in assay [5], in assay [8], in assay [6] and in assay [7] was “inactive” throughout.

Consider `O=C(O)c1ccc(-n2nc(-c3ccccc3O)nc2-c2ccccc2O)cc1`, for which, in assay [1], the activation is -1.69% and -24.7%. In addition, the values for the Potency in assay [2], in assay [3] and in assay [6] were 20.9 µM (active), 14.8 µM (active) and 16.6 µM (active), respectively. Further, the Potency entry in assay [8] is “inactive”.

Turning to `COc1ccc(Nc2nccc(NCCO)n2)cc1`, the activation in assay [1] was 25.6%. Further, the viability in assay [2] is 106%. Further, in assay [3], the Potency is 23.5 µM (active). In addition, the Potency result in assay [5], in assay [8], in assay [6] and in assay [7] was “inactive” in each case.

Take `Cc1cccc(N(C)C(=S)Oc2ccc3ccccc3c2)c1`: the activation in assay [1] is 2.82% and 1.76%. For the same molecule, the viability in assay [2] is 85.9%. Further, the Potency result in assay [3] and in assay [5] was “inactive” throughout.

As for `CCOC(=O)c1ccc(OC(=O)CCCCCN=C(N)N)cc1`, the activation in assay [1] was 31%. Moreover, in assay [2], the viability is 106%. Moreover, the Potency result in assay [3], in assay [5], in assay [8], in assay [6] and in assay [7] was “inactive” each time.

As to `CCn1cc(C(=O)O)c(=O)c2cc(F)c(N3CCN(C)CC3)cc21`, the activation in assay [1] is -2.51% and -35.6%. Further, the viability in assay [2] was 97.2%. Also, the Potency result in assay [3], in assay [5], in assay [8], in assay [6] and in assay [7] was “inactive” throughout.

Turning to `COc1cc(OC2CCN(C)CC2)ccc1Nc1ncc2c(n1)n(C1CCCC1)c(=O)n2C`, the activation in assay [1] is 2.88%. The Potency is 4.68 µM (active) in assay [2]; 13.2 µM (active) in assay [3]; 13.2 µM (active) in assay [5]; 14.8 µM (active) in assay [8]; 18.6 µM (active) in assay [6]; 16.6 µM (active) in assay [7].

Regarding `COc1ccc(-c2ccc3cc(C(=O)O)ccc3c2)cc1C12CC3CC(CC(C3)C1)C2`, the activation in assay [1] is -14.2% and 5.04%. Also, the viability in assay [2] was 111%. For the same molecule, in assay [3], the Potency was 0.0033 µM (active). Also, the Potency entry in assay [5], in assay [8], in assay [6] and in assay [7] was “inactive” in each case.

Consider `Cc1cc2cc3c(C)cc(=O)oc3c(C)c2o1`, for which the activation in assay [1] was -5.86% and 16.7%. Further, in assay [2], the viability was 111%. Further, the Potency entry in assay [3], in assay [5], in assay [8], in assay [6] and in assay [7] was “inactive” throughout.

Turning to `CC(C)OC(=O)C(C(=O)OC(C)C)=C1SC=CS1`, the activation in assay [1] was 3.95% and 27.9%. Moreover, in assay [2], the viability was 105%. Moreover, the Potency result in assay [3], in assay [5], in assay [6] and in assay [7] was “inactive” in each case.

With `Nc1nc(N)nc(-c2cc(Cl)ccc2Cl)n1`, in assay [1], the activation was 2.82% and 12%. In assay [2], the viability was 105%. Besides, the Potency entry in assay [3], in assay [5], in assay [8] and in assay [6] was “inactive” each time.

Take `CC(C)(Sc1cc(C(C)(C)C)c(O)c(C(C)(C)C)c1)Sc1cc(C(C)(C)C)c(O)c(C(C)(C)C)c1`: the activation in assay [1] is 5.08% and 14.9%. In assay [2], the viability is 103%. In addition, the Potency entry in assay [3], in assay [5] and in assay [8] was “inactive” throughout. In addition, the Potency in assay [7] was 13.2 µM (active).

Consider `O=c1[nH]nc(Sc2ncc([N+](=O)[O-])s2)n1-c1ccc2c(c1)OCCO2`, for which the activation in assay [1] was -12.9%. In addition, the Potency in assay [2] was 7.42 µM (active); in assay [3], 2.95 µM (active); in assay [5], 3.32 µM (active); in assay [8] it was 9.34 µM (active); in assay [6] it was 3.32 µM (active); in assay [7], 7.42 µM (active).
